Screens deposited in PubChem BioAssay by Broad Institute.
These entries were drawn from the full list.
aSyn UTR act – Activators working through SNCA 5'UTR binding (MLPCN). alpha-synuclein 5'UTR reporter, activators screen. activity score, % (tested at 7.5 µM), hits read low. actives 7.1% (n = 300,000). AID 1814; in the data active = activity score below about -60%
Hits are given with their value; i = inactive.

SMILES	aSyn UTR act
COc1ccc(CC(=O)n2nc(-c3ccc(Cl)cc3)nc2NCc2ccco2)cc1	-105.2
COc1ccc(/C=C/C(=O)Nc2cc(=O)n(C)c(=O)n2C)cc1	-104
Cc1ccc(-c2cc(C(=O)N3CCCc4ccccc43)no2)cc1	-150.2
CC(C)(C)c1ccc(NC(=O)Nc2ccc(F)cc2)cc1	-245
Nc1nc(CSc2nc3ccccc3[nH]2)cs1	-76
CCS(=O)(=O)NCCc1csc(-c2ccccc2)n1	-63
C/C(=C\c1ccccc1)C(=O)NCCc1ccccc1	-62.2
COc1cccc(/C=C2\Oc3ccc(O)cc3C2=O)c1O	i
Cc1ccc(/C=C/C(=O)NCc2cccs2)c(C)c1	-131.9
C(=C\c1nccc2c1[nH]c1ccccc12)/c1ccccc1	-84
Cc1ccc(NC(=S)Nc2nc(CC(=O)Nc3ccccc3)cs2)cc1	-119
COc1ccc(C2=CC(c3ccc(F)cc3)n3nnnc3N2)cc1 (stereo not given)	-130
CC(=O)Nc1ccc2nc(NC(=O)COc3ccccc3Cl)sc2c1	-69.4
OC1(c2ccc(Cl)cc2)CCN(Cc2cn[nH]c2-c2ccc(F)cc2)CC1	i
CCc1sc(C(=O)Nc2ccc3c(c2)OCCO3)cc1Br	-193
COCCCNC(=S)NNC(=S)Nc1ccc(F)cc1F	-106
O=C1/C(=C/c2cccnc2)CCc2c1[nH]c1ccccc21	-126
FC(F)(F)c1cnc(COc2ccc(Cl)cc2Cl)c(Cl)c1	-81.8
CCOC(=O)N1CCC(Nc2nc3ccccc3nc2NS(=O)(=O)c2ccc(Cl)cc2)CC1	-88.2
Nc1nc2c(ccc3ccccc32)s1	-71.6
Brc1ccc(-c2cn3nc4c(nc3n2)CCCC4)cc1	i
CC(C)COc1ccc(-c2cc(C(=O)NN)[nH]n2)cc1	-83.0
CCOc1ccc(NC(=S)NCCCn2ccnc2)cc1	-76.7
COC(=O)c1sc(-c2cccs2)cc1N	-86
CCOc1ccc(OCc2cccc(C(=O)N3CCOCC3)c2)cc1	i
SMILES	aSyn UTR act
CCn1nnnc1SCC(=O)Nc1ccc2c(c1)OCCO2	-118
CCOc1nc(C)ccc1-c1noc(-c2cccnc2)n1	-85.3
CCCn1nnc(NC(=O)c2ccc(-c3ccccc3)cc2)n1	-218
COc1ccccc1Oc1ccc(NC(=O)c2ccccc2)cc1	-91
O=C1CC(c2ccccc2)=NN1c1nc(-c2ccccc2)cs1	-150.1
O=[N+]([O-])/C=C/c1cn(Cc2ccc(F)cc2)c2ccccc12	i
COc1ccc(C(=O)Nc2ccc(C)cn2)c(OC)c1	i
CSc1cccc(NC(=O)/C=C/c2cccc(Cl)c2)c1	-218
COC(=O)c1ccc(N=Nc2ccccc2)cc1	-131.9
O=C(Nc1ccc(Br)cc1)N1CCCCCC1	-144.3
O=C1/C(=C/c2cccs2)CCC/C1=C\c1cccs1	-124.6
O=C(N/N=C/c1cc(Br)cs1)c1ccc2c(c1)OCCO2	-344
O=c1c2ccccc2nc2c3ccccc3c(NCCN3CCOCC3)nn12	-345
CN1CCN(C(=O)c2ccc3c(c2)NC(=O)/C(=C/c2ccccc2)S3)CC1	-88
CCOC(=O)c1c(C)[nH]c(C(=O)NCc2ccccn2)c1C	-158.9
CCOc1ccc(OCc2ccc(C(=O)OCc3ccccn3)o2)cc1	-64
CCn1ncc(Br)c1C(=O)Nc1ccc(C(C)C)cc1	-79
CN(C)c1ccc(N=Cc2nc(-c3ccccc3)oc2O)cc1	-94.9
Nc1cc2ccncc2c2ccccc12	-71
Cc1ccc(NC(=O)CNCc2ccccc2Cl)cc1S(=O)(=O)N(C)C	-71.9
COc1ccccc1Nc1nc(C)cs1	-105.6
Nc1ncn([C@H]2C[C@H](O)[C@@H](CO)O2)c(=O)n1	-925
COc1cc2ccccc2cc1C(=O)NCC(c1cccs1)N(C)C (stereo not given)	-105.8
COc1cc([N+](=O)[O-])ccc1NC(=O)Nc1ccc2c(c1)OCCO2	-72
Cc1cc(N2CCN(c3ccccc3F)CC2)nc2cc(O)ccc12	-64
SMILES	aSyn UTR act
Cc1cccc(NS(=O)(=O)c2ccc(NC(=O)CN(c3cc([N+](=O)[O-])ccc3C)S(C)(=O)=O)cc2)c1	i
CCOC(=O)c1c(Cc2ccccc2)c[nH]c1C	-74.8
COc1ccc(OC)c(NS(=O)(=O)c2ccc(N3CCCC3=O)cc2)c1	i
CC(=O)c1ccc(NC(=O)Nc2ccc([N+](=O)[O-])cc2)cc1	-148
COc1ccc2oc(=O)c(C(=O)Nc3ccccc3C)cc2c1	-199
Cc1ccc(S(=O)(=O)NCc2ccccc2)cc1C(=O)NC1CCC(C)CC1 (stereo not given)	-64
CC(C)CNC(=O)COC(=O)c1c2c(nc3ccccc13)/C(=C/c1cccs1)CC2	-110.2
CCN1CCN(c2ccc(NC(=O)c3ccc([N+](=O)[O-])o3)cc2Cl)CC1	i
O=C(Nc1ccccc1)C1=C[C@H](c2ccccc2)C[C@H](OCCCCO)O1	-147
COc1ccc(/C=C2\SC(=O)N(CCNC(=O)C3CC4C=CC3C4)C2=O)cc1 (stereo not given)	-194
Oc1ccc(N=Nc2ccc3c(c2)OCCO3)c(O)c1	i
Cc1ccc(/C=N/NC(=O)c2cccs2)cc1[N+](=O)[O-]	-107.3
CCCc1ccc2oc(C(=O)N3CCC(COC)C3)c(C)c2c1 (stereo not given)	-112.6
COC(c1ccccc1)c1nnc(CCC(=O)N(C)C(C2CC2)C2CC2)o1 (stereo not given)	-147
CCC(=O)Nc1ccc2c(c1)C(=O)c1ccccc1C2=O	-245
Cc1cccc(/C=C2/Sc3ccc(C(=O)NCCCN4CCOCC4)cc3NC2=O)c1	-69
CC1CCCC(C)N1CCCNC(=O)c1ccc2nc(N3CCCCC3)sc2c1 (stereo not given)	-237
Cc1ccc2nc(N/N=C/c3ccco3)cc(C)c2c1	-185.5
CSc1nccc(N/N=C/c2ccccc2)n1	-157.7
Cc1cccc(N(O)C(=O)Nc2cccc(Cl)c2)c1	-109.4
CC(=O)Nc1ccccc1C(=O)C(=O)Nc1cccc(F)c1	-149
COCC(=O)Nc1c(C(=O)Nc2ccc3c(c2)OCCO3)oc2ccccc12	-72.2
CCOCCCNC(=O)/C(C#N)=C/c1cc(Br)c(O)c(Br)c1	-69
Cc1cccc2c1-c1sc(C(=O)Nc3nccs3)cc1CO2	-213
COc1ccc(Nc2cccc3ccccc23)cc1	-72.4
SMILES	aSyn UTR act
O=C1c2cccc3cccc(c23)C(=O)N1CCc1ccccc1	-245.6
O=C(CN1C(=O)c2ccccc2S1(=O)=O)c1ccc2c(c1)OCCCO2	i
OCCN(CC#CCn1c2ccccc2c2ccccc21)CCO	i
COc1ccc(-c2ccc(-c3noc(-c4ccco4)n3)c(OC)n2)cc1	-125.7
COc1nc(-c2ccc(C)cc2)ccc1-c1noc(-c2ccco2)n1	-70
O=C(NCC1CCCO1)c1cc(-c2ccccc2)on1 (stereo not given)	-362
CC(C)(C)C1CCc2c(C(=O)N/N=C/c3cccs3)csc2C1 (stereo not given)	-97
CC(C)(C)N1C(=O)c2ccc(C(=O)Nc3nccs3)cc2C1=O	-156
O=C(Nc1nnc(C2CCCO2)s1)c1cccs1 (stereo not given)	-90
CCc1ccc(C2=NN(C(C)=O)C(c3ccco3)C2)cc1 (stereo not given)	-202
Cc1ccc(/C=C(\C#N)C(=O)Nc2ccccn2)o1	-163.5
CSc1ncc(C(=O)Nc2ccc(C(C)=O)cc2)c(C)n1	-86.6
O=C1CCN(CCc2ccccc2)CCN1CCSc1ccccc1	-69
CCCc1cc(=O)n2c(nc3ccccc32)[nH]1	-66.4
O=C(Nc1ccc2c(c1)Cc1ccccc1-2)c1ccncc1	-133.9
Cc1ccc(-c2nc(C)c(C(=O)O)s2)cc1	-208.3
Cc1ccc2c(c1)C(=O)C(=O)N2CCCOc1ccccc1	-67.5
